# Source: the supplement of paper PMC11732987, “Enantioselective OTUD7B fragment discovery through chemoproteomics screening and high-throughput optimisation” (Communications Chemistry, 2025)
# A number with no mark means an inactive call.
# Experiments:
# Experiment in all cases: log2 ratio of Biotin-Ahx-Ub-VS probe labelling (fragment/DMSO); higher = less target engagement (more negative = stronger competition), active = hit call of the paper (q ≤ 0.05, log2 ratio ≤ -1)
# Conditions in all cases: compound concentration: 200 uM; treatment time: 3 h
# USP19 = biological target: T1, USP19 (UniProt O94966)
# T1 sequence (whole entry): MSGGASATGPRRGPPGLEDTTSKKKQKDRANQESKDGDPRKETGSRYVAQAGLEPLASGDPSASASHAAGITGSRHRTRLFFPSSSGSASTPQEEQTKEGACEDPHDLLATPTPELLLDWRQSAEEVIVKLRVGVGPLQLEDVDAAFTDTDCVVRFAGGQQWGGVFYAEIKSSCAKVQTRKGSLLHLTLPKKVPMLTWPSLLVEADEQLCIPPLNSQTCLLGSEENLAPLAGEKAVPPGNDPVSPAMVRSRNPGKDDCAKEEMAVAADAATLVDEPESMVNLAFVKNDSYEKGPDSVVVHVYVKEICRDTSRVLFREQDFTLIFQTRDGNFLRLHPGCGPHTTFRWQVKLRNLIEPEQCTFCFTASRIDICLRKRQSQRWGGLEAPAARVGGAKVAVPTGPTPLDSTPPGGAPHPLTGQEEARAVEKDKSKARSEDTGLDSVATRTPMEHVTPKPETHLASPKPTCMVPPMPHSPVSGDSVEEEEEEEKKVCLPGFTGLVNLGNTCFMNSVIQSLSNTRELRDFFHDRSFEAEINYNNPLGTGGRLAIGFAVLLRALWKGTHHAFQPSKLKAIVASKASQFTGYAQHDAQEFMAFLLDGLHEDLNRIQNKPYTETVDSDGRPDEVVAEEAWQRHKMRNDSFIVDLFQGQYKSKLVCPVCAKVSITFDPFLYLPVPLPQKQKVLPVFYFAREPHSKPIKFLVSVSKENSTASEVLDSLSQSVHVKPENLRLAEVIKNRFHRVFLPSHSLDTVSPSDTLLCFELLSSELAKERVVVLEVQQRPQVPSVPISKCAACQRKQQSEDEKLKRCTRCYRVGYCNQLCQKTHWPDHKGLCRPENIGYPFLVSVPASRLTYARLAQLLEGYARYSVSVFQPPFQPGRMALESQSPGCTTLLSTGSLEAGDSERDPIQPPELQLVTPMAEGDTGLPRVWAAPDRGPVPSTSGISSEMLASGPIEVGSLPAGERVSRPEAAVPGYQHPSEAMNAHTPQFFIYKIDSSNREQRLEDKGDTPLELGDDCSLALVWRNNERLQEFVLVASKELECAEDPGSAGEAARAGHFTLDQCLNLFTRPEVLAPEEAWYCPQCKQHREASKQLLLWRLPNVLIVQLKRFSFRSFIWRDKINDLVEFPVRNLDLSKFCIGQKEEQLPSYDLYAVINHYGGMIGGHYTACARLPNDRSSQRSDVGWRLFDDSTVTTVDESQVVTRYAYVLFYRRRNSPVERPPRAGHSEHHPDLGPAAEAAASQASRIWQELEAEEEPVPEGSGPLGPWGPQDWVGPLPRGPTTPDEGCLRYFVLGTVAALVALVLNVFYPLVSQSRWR
# How it was run: (§1)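 Global-median-normalised Spectronaut label-free quantities were compared by unpaired t-test, and values are average log2 ratios of fragment over vehicle. Only proteins with ≥2 unique peptides were used. HEK293T lysate (495 µg per sample) was treated in triplicate with fragment at 200 µM or vehicle for 3 h and then with Biotin-Ahx-Ub-VS at 0.5 µM final for 1 h. Labelled DUBs were then NeutrAvidin-enriched, digested with LysC and trypsin, and run by diaPASEF LC-MS/MS.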
# USP22 = biological target: T2, USP22 (UniProt Q9UPT9)
# T2 sequence (whole entry): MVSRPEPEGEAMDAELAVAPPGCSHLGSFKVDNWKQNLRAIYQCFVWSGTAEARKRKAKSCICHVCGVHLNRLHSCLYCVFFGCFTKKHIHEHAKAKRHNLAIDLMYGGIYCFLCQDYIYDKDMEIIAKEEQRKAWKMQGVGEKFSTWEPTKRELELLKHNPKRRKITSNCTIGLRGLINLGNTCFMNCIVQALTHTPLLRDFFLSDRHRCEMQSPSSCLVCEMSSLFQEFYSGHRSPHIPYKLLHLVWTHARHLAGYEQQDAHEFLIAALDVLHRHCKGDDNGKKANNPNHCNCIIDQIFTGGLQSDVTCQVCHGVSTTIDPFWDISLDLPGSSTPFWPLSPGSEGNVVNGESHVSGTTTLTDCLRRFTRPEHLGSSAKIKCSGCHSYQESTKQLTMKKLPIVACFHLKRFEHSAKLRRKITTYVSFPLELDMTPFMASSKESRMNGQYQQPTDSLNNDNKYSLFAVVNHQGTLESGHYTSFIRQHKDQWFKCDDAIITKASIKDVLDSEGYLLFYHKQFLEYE
# How it was run: as §1
# USP24 = USP24 (UniProt Q9UPU5)
# How it was run: as §1
# USP25 = biological target: T3, USP25 (UniProt Q9UHP3)
# T3 sequence (whole entry): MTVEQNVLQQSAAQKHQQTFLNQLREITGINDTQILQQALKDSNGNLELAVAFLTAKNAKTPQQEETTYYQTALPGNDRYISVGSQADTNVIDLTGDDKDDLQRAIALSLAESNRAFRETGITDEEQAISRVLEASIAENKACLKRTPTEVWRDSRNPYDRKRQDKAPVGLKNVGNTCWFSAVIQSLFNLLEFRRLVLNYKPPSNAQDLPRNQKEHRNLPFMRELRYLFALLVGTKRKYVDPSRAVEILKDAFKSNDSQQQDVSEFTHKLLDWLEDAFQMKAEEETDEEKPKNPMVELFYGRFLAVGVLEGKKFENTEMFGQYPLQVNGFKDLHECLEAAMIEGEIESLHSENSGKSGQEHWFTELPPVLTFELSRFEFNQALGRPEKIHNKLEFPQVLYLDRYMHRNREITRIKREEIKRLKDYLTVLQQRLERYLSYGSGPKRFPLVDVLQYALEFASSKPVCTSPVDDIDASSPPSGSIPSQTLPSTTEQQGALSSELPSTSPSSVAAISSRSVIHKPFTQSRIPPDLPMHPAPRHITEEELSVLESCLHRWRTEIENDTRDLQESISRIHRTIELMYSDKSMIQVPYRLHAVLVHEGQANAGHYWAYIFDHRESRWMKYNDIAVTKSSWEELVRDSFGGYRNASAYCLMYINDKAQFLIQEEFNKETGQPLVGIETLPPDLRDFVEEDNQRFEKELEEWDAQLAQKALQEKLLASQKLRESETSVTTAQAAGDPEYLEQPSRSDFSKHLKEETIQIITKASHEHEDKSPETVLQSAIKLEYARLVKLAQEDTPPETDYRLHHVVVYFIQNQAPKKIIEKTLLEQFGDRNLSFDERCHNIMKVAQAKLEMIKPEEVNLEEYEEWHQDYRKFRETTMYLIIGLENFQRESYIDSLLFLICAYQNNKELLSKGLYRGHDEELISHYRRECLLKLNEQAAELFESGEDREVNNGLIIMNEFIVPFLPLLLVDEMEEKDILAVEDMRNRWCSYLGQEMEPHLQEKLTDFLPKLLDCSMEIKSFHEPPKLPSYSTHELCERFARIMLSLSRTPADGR
# How it was run: as §1
# USP28 = biological target: T4, USP28 (UniProt Q96RU2)
# T4 sequence (whole entry): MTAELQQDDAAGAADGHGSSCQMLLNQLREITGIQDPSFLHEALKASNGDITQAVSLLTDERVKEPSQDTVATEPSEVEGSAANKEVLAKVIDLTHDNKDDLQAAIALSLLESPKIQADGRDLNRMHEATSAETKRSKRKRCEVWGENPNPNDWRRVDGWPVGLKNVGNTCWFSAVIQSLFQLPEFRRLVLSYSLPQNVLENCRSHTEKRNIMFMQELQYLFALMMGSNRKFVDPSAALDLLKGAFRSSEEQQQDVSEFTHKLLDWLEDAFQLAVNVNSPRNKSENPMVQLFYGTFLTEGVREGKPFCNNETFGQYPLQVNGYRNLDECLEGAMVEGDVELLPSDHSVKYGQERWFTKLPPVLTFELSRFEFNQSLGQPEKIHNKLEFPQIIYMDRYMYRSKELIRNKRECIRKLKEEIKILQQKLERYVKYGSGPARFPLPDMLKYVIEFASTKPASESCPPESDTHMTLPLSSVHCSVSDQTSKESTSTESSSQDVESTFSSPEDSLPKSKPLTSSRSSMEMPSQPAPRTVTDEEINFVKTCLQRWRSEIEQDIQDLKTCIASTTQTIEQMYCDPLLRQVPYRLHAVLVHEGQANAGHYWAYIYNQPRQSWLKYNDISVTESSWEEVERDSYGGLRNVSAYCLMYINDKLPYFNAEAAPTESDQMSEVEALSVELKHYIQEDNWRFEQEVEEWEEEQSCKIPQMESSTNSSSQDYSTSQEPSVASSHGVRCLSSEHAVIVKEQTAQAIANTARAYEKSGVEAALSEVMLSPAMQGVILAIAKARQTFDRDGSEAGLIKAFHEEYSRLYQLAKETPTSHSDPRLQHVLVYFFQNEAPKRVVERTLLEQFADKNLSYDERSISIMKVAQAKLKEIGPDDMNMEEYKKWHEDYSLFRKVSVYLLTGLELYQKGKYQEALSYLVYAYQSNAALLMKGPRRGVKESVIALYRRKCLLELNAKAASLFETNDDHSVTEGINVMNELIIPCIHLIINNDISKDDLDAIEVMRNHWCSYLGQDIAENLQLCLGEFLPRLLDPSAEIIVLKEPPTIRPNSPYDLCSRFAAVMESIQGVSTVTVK
# How it was run: as §1
# Chain of USP24 (Q9UPU5 whole entry): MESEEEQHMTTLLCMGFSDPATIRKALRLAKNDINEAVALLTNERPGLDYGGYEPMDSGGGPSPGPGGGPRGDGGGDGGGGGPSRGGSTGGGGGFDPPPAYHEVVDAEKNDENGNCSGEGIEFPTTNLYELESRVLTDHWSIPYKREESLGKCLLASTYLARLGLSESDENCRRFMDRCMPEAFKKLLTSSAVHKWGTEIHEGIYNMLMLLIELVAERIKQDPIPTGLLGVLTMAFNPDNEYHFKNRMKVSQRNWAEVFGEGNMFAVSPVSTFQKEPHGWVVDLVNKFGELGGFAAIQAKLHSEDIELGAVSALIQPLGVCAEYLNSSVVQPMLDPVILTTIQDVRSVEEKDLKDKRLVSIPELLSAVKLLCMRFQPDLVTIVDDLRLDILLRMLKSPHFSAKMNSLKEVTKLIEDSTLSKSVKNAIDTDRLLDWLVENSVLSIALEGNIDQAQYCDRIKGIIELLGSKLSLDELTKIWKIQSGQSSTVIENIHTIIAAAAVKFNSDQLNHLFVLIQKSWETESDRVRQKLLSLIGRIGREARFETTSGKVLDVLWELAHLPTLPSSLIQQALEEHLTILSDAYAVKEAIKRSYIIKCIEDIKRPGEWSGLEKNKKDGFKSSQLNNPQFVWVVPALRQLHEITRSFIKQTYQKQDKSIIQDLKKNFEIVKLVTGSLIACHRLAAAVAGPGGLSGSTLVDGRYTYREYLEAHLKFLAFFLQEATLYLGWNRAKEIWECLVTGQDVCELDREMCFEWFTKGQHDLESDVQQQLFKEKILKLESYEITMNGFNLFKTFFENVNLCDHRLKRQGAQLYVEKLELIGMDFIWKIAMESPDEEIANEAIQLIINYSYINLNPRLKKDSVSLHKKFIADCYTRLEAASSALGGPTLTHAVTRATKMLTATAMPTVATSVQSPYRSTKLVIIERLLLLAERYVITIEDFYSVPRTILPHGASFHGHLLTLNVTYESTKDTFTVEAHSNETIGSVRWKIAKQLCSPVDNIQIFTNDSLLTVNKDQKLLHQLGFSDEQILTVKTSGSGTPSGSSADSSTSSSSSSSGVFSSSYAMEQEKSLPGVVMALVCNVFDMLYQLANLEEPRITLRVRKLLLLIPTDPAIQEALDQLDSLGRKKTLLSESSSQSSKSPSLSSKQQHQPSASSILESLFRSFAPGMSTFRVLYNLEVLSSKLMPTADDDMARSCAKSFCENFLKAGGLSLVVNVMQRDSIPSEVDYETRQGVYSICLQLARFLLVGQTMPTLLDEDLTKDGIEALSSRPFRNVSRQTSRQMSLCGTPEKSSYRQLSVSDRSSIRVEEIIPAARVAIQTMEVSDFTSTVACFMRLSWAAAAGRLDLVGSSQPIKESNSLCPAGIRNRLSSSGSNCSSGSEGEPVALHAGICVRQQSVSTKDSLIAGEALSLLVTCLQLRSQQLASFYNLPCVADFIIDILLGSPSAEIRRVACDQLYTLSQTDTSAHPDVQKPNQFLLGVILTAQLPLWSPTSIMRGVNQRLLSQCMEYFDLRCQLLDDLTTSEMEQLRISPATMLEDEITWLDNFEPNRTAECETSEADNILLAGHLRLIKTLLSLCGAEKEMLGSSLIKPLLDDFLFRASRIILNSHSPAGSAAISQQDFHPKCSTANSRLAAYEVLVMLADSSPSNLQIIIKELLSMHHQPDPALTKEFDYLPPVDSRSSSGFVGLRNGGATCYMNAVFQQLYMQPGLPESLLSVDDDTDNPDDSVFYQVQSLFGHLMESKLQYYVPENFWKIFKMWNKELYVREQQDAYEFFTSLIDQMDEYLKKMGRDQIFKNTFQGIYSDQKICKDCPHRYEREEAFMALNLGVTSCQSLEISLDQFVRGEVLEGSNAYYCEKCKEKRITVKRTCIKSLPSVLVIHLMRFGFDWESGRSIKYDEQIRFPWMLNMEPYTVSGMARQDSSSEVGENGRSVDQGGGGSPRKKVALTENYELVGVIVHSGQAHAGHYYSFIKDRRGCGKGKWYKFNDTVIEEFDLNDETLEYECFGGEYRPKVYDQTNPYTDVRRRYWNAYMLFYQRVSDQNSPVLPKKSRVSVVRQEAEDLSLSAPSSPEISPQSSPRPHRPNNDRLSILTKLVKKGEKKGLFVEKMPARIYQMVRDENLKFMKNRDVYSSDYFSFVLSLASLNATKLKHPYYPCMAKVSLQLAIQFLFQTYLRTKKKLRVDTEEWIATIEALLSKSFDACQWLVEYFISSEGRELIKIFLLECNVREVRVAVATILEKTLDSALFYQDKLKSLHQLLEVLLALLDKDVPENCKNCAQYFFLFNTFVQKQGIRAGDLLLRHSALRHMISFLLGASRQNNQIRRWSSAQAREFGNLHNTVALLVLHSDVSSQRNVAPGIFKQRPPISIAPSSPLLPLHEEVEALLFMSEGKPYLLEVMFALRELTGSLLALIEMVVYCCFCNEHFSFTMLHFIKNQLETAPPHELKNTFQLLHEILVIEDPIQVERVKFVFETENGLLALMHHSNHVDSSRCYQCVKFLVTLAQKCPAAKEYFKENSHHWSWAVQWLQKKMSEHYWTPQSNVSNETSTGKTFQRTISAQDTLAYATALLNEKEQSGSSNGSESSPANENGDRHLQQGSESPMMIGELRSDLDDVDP
smiles,measurement,setting,value
O=C(CCl)Nc1ccc2c(c1)OC(F)(F)O2,log2 ratio of Biotin-Ahx-Ub-VS probe labelling,USP19,-0.102
same,log2 ratio of Biotin-Ahx-Ub-VS probe labelling,USP22,-0.358
same,log2 ratio of Biotin-Ahx-Ub-VS probe labelling,USP24,-1.19 (active)
same,log2 ratio of Biotin-Ahx-Ub-VS probe labelling,USP25,-0.541
same,log2 ratio of Biotin-Ahx-Ub-VS probe labelling,USP28,-1.3 (active)
